Compounds with a hit are over-represented: about 3.3% of the library has one in this group of screens.
NR3A LBD binder: NR3A (human) ligand-binding domain modulation | NR3A LBD differential scanning fluorimetry, Tm shift; 0% = protein alone, 100% = glycine-bound protein | 2.5% of 340,000 active | Tm shift relative to glycine control, % at 25 µM | AID 1259313;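 active = melting temperature shift of at least 10% of the positive control shift, at one fixed dose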
UBC9 SUMO inh: inhibitors of human SUMOylation (UBC9) | HTRF SUMOylation assay, SAE1/SAE2 + UBC9, in vitro | inhibition, % at 35 µM | 0.36% of 290,000 active; in the data active = inhibition above about 50%, passing the limit was not always enough
Target sequence (P63279 whole entry, looked up): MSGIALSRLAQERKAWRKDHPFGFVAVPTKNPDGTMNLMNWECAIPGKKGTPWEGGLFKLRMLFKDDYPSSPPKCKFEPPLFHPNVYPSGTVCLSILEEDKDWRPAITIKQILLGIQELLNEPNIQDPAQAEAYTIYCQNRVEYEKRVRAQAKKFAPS
HGIII-sPLA2 inh: Blocks human group III sPLA2 activity; inhibition, % at 12.2 µM; AID 743126; QFRET BODIPY PC-A2 liposome hydrolysis, fluorescence; 0.56% of 370,000 active;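 active = inhibition above mean plus 3 SD of compounds lying within the high and low control bounds, cut at about 19% in these data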;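 also: 0% = median of test compound wells and 100% = no enzyme DMSO wells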
UBC13 polyUb: blocks human UBC13 polyubiquitin chain formation; TR-FRET; inhibition, % at 20 µM; 0.47% of 330,000 active; in the data active = inhibition above about 45%, passing the limit was not always enough
Target sequence (P61088 whole entry, looked up): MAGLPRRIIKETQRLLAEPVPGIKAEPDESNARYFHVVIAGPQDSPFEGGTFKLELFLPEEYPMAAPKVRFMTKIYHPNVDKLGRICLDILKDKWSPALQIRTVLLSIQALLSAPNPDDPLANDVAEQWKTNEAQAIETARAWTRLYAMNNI
Active calls of the source: *; ? = inconclusive; · = not tested or not shown.

SMILES | NR3A LBD binder | UBC9 SUMO inh | HGIII-sPLA2 inh | UBC13 polyUb
N#CC1=C(N)Oc2c(ccc3ccccc23)C1c1cccs1 (configuration not stated) | 2 | 29 | · | -4
CC(C)c1ccccc1NC(=O)Nc1nc(C(N)Cc2ccc(C(F)(F)F)cc2)cs1 (configuration not stated) | · | · | 9 | ·
Cc1ccc(Oc2ncccc2CO)cc1 | -1 | 4 | 2 | -1
CCCC(O)(c1ccc(OC)cc1)C(CN1CCOCC1)c1ccc(Cl)cc1 (configuration not stated) | 7 | -20 | -8 | 6
CN(Cc1ccccc1)C(=O)c1ccc(NC(=O)Cc2ccc(NC(=O)C3CCN(C(=O)CCc4ccccc4)CC3)cc2)cc1 | 13* | · | -7 | ·
CC(C)CNS(=O)(=O)/C=C/c1cc2c(cc1CNC(=O)OC(C)(C)C)OCO2 | · | · | 2 | ·
Cc1ccc(S(=O)(=O)N/N=C/c2c[nH]c3ccccc23)cc1 | 31* | 5 | -25 | -7
C[C@H](CO)N1C[C@H](C)[C@@H](CN(C)C(=O)Nc2ccc(C(F)(F)F)cc2)Oc2c(NC(=O)Nc3ccc(C(F)(F)F)cc3)cccc2C1=O | 28* | · | -25 | 24
O=C(N[C@@H](Cc1ccccc1)C(=O)NCP(=O)(O)OC(Cc1ccccc1)C(=O)O)OCc1ccccc1 (some centres not stated) | · | · | 5 | ·
O=C(c1ccc2c(c1)[nH]c(=S)n1c3ccccc3nc21)N1CCN(c2ncccn2)CC1 | 11* | 61* | 5 | ?
Cc1cccc(NC(=O)C2=C(O)c3ccccc3N(C)S2(=O)=O)c1 | -3 | 15 | -3 | 2
O=C(Nc1ccc(Br)c2ccccc12)c1ccc2ccccc2c1O | 19* | 15 | -15 | ·
CCn1ccnc1CN(C)Cc1cn(-c2ccc(C)cc2)nc1-c1cccc(C)c1 | 24* | 12 | -8 | 8
O=C(Nc1ccon1)c1ccc(OC2CCCC2)cc1 | 23* | 10 | -1 | -5
C=CCSc1nc(Oc2ccccc2)c2sccc2n1 | 15* | -5 | 9 | -4
CC(C)C[C@H](NC1(C(=O)NCCc2c[nH]c3ccccc23)CCC1)C(=O)NCCCc1ccccc1 | · | · | -43 | ·
COc1ccc(C[N+]2=C(N)N[C@@]3(C=C(C)Cn4c(=O)n(-c5ccccc5)c(=O)n43)C2)c(OC)c1 | · | · | -7 | ·
CN=C(Nc1cc(Cl)ccc1Cl)SC1CC(=O)N(c2ccc(C(=O)OC)cc2)C1=O (configuration not stated) | 14* | -32 | -17 | -1
Cc1ccc2c(Cl)cc(Cl)c(OCC(=O)NCc3ccco3)c2n1 | · | 54* | · | ·
O=C(C1CCCN1S(=O)(=O)c1ccc([N+](=O)[O-])cc1)N1CCN(c2ccccc2)CC1 (configuration not stated) | · | · | 8 | ·
CC1(C)CC(=O)C2=C(C1)NC(SCC(N)=O)=C(C#N)C21CCCCC1 | 16* | -26 | 6 | -7
Cc1cccc(C2=NN(c3ccccc3)[C@@H](C(=O)N3CCOC3=O)[C@@H]2c2ccc(F)cc2)c1 | -5 | · | -17 | ·
COc1ccc(OC)c(/C=N\NC(=O)c2ccc(-c3ccccc3)cc2)c1 | -1 | 8 | 1 | 6
CCCCNC(=S)N(C)/N=C/c1c(C)[nH]c2ccccc12 | 12* | -16 | 8 | 4
Cc1ccc(NC(=O)c2cccs2)cc1S(=O)(=O)Nc1cccc(Cl)c1 | 35* | -4 | -45 | 4
SMILES | NR3A LBD binder | UBC9 SUMO inh | HGIII-sPLA2 inh | UBC13 polyUb
COc1ccc(CC(=O)NC2CCCCN(Cc3ccc(Cl)cc3)C2=O)cc1OC (configuration not stated) | · | · | 14 | ·
CC(C)n1c(O)c(/C=C2\C=Nc3ccccc32)sc1=Nc1ccccc1 | 25* | -20 | -1 | -8
CCOc1ccc(C(=O)Nc2cccc([N+](=O)[O-])c2)cc1Br | 27* | -6 | 1 | 2
C[C@@H]1CCN(C2CC2)S(=O)(=O)c2c(cccc2N2CC[C@@H](O)C2)O1 | · | · | 1 | ·
O=C(Nc1ccccc1C(=O)O)c1cccc(S(=O)(=O)Nc2ccc(Br)cc2)c1 | 12* | 18 | -52 | -16
Oc1ccc(-c2nnc(Nc3cccc(O)c3)c3ccccc23)cc1 | 13* | 13 | -42 | 5
Cc1ccc(S(=O)(=O)NC(C(=O)O)c2ccccc2)cc1 (configuration not stated) | -2 | 13 | 4 | -1
COc1ccc(NC(=O)Nc2ccc3[nH]ccc3c2)cc1 | 35* | · | 2 | -2
O=C(CCc1ccccc1)NNC(=O)Nc1ccc(Br)cc1 | 12* | -11 | -11 | 6
COC(=O)C1CN(Cc2ccc(F)cc2)CCS(=O)(=O)N1Cc1ccc(C(F)(F)F)cc1 (configuration not stated) | · | · | 2 | ·
CC(C)CN(CCNC(=O)c1cn(C)c2ccc(S(=O)(=O)N3CCCC3)cc2c1=O)CC(C)C | 26* | 4 | 3 | -3
CCCC(=O)Nc1ccc(Nc2ccccc2)cc1 | 10* | 2 | 4 | -3
O=C(CSc1nnc(COc2ccccc2)n1-c1ccccc1)Nc1ccc2c(c1)OCCO2 | · | · | -22 | ·
Cn1nnc2cc(NC(=O)Nc3cccc(Cl)c3)ccc21 | 27* | -12 | -2 | 4
C#CCOCCOCCOCCNc1nc(N2CCN(C(=O)C([C@@H](C)O)n3cc([C@@H](N)CCCCN)nn3)CC2)nc(N2CCN(C(=O)[C@H](CCCCN)n3cc([C@@H](N)[C@H](C)CC)nn3)CC2)n1 (some centres not stated) | 3 | · | 6 | 104*
CC(=NO)C1CCC2C3CCC4=CC(=NO)CCC4(C)C3C(=O)CC12C (configuration not stated) | 18* | · | -10 | ·
S=C(NCc1ccc(Cl)cc1Cl)Nc1ccccc1 | 13* | -1 | -2 | 12
O=C(NC1CCc2ccccc21)c1cc(-c2ccc(Cl)cc2)nc2ccccc12 (configuration not stated) | · | · | 8 | ·
COc1ccc(NC(=S)Nc2ccc3cn[nH]c3c2)cc1 | 10 | -17 | 17 | 6
O=C(Nc1ccc(Cl)c(Cl)c1)O/N=C/c1ccncc1 | 29* | -13 | 17 | -8
O=C(CSc1nc2ccccc2nc1N1CCOCC1)N1CCN(S(=O)(=O)c2cccc([N+](=O)[O-])c2)CC1 | · | · | -2 | ·
O=C(N=c1ccn(-c2nc3ccccc3nc2NS(=O)(=O)c2ccccc2)cc1)c1ccccc1Cl | -8 | 30 | -20 | 0
Cc1cccc(C(=O)Nc2ccccc2SCC(=O)Nc2ccc(C)c(Cl)c2)c1 | 15* | 11 | 0 | -11
COc1ccc(NC(=O)N(C)[C@H]2C[C@H]3c4[nH]c5c(-c6cccc(C)c6)cccc5c4CCN3C(=O)[C@H]2[C@H](C)O)cc1 | · | · | -28 | ·
COc1cc2c(cc1OC)C1=NC(=O)CN1C(SCc1ccccc1C)=N2 | 26* | -13 | -11 | 4
SMILES | NR3A LBD binder | UBC9 SUMO inh | HGIII-sPLA2 inh | UBC13 polyUb
COC(=O)[C@]12C[C@H](CC(=O)NCC34CC5CC(CC(C5)C3)C4)C(=O)N(CCc3ccc(OC)c(OC)c3)C1=C[C@H](COCc1ccccc1)O[C@@H]2C | · | · | -21 | ·
O=C(CSc1nnc(-c2ccccc2)n1-c1ccc(Cl)cc1)c1ccc(F)cc1 | · | · | -29 | ·
Cc1cc(C(=O)Nc2ccon2)cs1 | -2 | -4 | 6 | 19
CCCCCCCCN1C(=O)[C@@H](CC(=O)N2CCOCC2)C[C@@]2(C(=O)OC)C1=C[C@H](COCc1ccccc1)O[C@@H]2C | · | · | -16 | ·
Cc1cc(C(=O)N/N=C/c2ccc(OC(=O)c3ccccc3Br)cc2)n[nH]1 | 12* | 9 | 0 | 13
S=C(Nc1ccc(Cl)c(Cl)c1)NC1CCCCC1 | 23* | -7 | · | 6
Cc1ccc2nc(-c3ccc(SCC(=O)N4CCc5ccccc54)nc3)[nH]c2c1 | 23* | -49 | -4 | -5

Source: PubChem BioAssay (several laboratories)
